Measured values taken from the supplement of paper PMC7411054.
Structures can show the parent of a compound that is named as a salt.

Tests used:
Details in all cases: treatment time: 24 h
[1] = test system: A549-ACTB-RAB5A; test: lowest phenotypically active concentration; higher = less potent
Summary of the method: (§1)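 After 24 h at 0.3, 1, 3 or 9 µM, with four wells per treatment, fifteen gene-edited A549, HepG2 and WPMY1 reporter lines carrying BFP, GFP and RFP/FusionRed were imaged live. Each well's live-cell features were expressed relative to solvent control wells. Deviation required ≥3 of 4 wells past the 95th percentile of control Euclidean distances, and reproducibility a median replicate Pearson correlation over the 95th percentile of non-replicates. Phenotypic activity rested on both.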

[2] = test system: A549-CANX-COX4; test: as above
Summary of the method: as §1

[3] = test system: A549-GM130-SQSTM1; test: as above
Summary of the method: as §1

[4] = test system: A549-TP53BP1-CLTA; test: as above
Summary of the method: as §1

[5] = test system: A549-TUBA1B-RELA; test: as above
Summary of the method: as §1

[6] = test system: A549-ACTB-RAB5A; test: phenotypically active (imaging signature differs from DMSO and reproducible) at any of 0.3-9 uM (binary (1 = active, 0 = inactive)); higher = active
Summary of the method: as §1

[7] = test system: A549-CANX-COX4; test: as above
Summary of the method: as §1

[8] = test system: A549-GM130-SQSTM1; test: as above
Summary of the method: as §1

[9] = test system: A549-TP53BP1-CLTA; test: as above
Summary of the method: as §1

[10] = test system: A549-TUBA1B-RELA; test: as above
Summary of the method: as §1

[11] = test system: HepG2-ACTB-RAB5A; test: as above
Summary of the method: as §1

[12] = test system: HepG2-CANX-COX4; test: as above
Summary of the method: as §1

[13] = test system: HepG2-GM130-SQSTM1; test: as above
Summary of the method: as §1

[14] = test system: HepG2-TP53BP1-CLTA; test: as above
Summary of the method: as §1

[15] = test system: HepG2-TUBA1B-RELA; test: as above
Summary of the method: as §1

[16] = test system: WPMY1-ACTB-RAB5A; test: as above
Summary of the method: as §1

[17] = test system: WPMY1-CANX-COX4; test: as above
Summary of the method: as §1

[18] = test system: WPMY1-GM130-SQSTM1; test: as above
Summary of the method: as §1

[19] = test system: WPMY1-TP53BP1-CLTA; test: as above
Summary of the method: as §1

[20] = test system: WPMY1-TUBA1B-RELA; test: as above
Summary of the method: as §1

CC(=O)OCC(=O)[C@@]12OC3(CCCC3)O[C@@H]1C[C@H]1[C@@H]3CCC4=CC(=O)C=C[C@]4(C)[C@@]3(F)[C@@H](O)C[C@@]12C [amcinonide]
inactive: phenotypically active [11] 0 | phenotypically active [12] 0 | phenotypically active [13] 0 | phenotypically active [14] 0 | phenotypically active [15] 0 | phenotypically active [16] 0 | phenotypically active [17] 0 | phenotypically active [18] 0 | phenotypically active [19] 0 | phenotypically active [20] 0
≤ 0.3 µM: lowest phenotypically active concentration [1] | lowest phenotypically active concentration [2] | lowest phenotypically active concentration [3] | lowest phenotypically active concentration [4] | lowest phenotypically active concentration [5]
active: phenotypically active [6] 1 | phenotypically active [7] 1 | phenotypically active [8] 1 | phenotypically active [9] 1 | phenotypically active [10] 1

O=C(Nc1cccc(Br)c1)c1cccc(S(=O)(=O)N2CCCCCC2)c1
inactive: phenotypically active [6] 0 | phenotypically active [7] 0 | phenotypically active [8] 0 | phenotypically active [9] 0 | phenotypically active [10] 0 | phenotypically active [11] 0 | phenotypically active [12] 0 | phenotypically active [13] 0 | phenotypically active [14] 0 | phenotypically active [15] 0 | phenotypically active [16] 0 | phenotypically active [17] 0 | phenotypically active [18] 0 | phenotypically active [19] 0 | phenotypically active [20] 0

Cn1cnc2c(NCc3ccccc3)nc(NCCO)nc21 [Olomoucine]
inactive: phenotypically active [6] 0 | phenotypically active [7] 0 | phenotypically active [8] 0 | phenotypically active [9] 0 | phenotypically active [10] 0 | phenotypically active [11] 0 | phenotypically active [12] 0 | phenotypically active [13] 0 | phenotypically active [14] 0 | phenotypically active [15] 0 | phenotypically active [16] 0 | phenotypically active [17] 0 | phenotypically active [18] 0 | phenotypically active [19] 0 | phenotypically active [20] 0

COc1cc(N2CCC(O)CC2)ccc1Nc1cc(Nc2ccccc2S(=O)(=O)C(C)C)c2cc[nH]c2n1 [Mps1-IN-1 dihydrochloride]
9 µM: lowest phenotypically active concentration [1] | lowest phenotypically active concentration [2] | lowest phenotypically active concentration [3] | lowest phenotypically active concentration [4] | lowest phenotypically active concentration [5]
active: phenotypically active [6] 1 | phenotypically active [7] 1 | phenotypically active [8] 1 | phenotypically active [9] 1 | phenotypically active [10] 1 | phenotypically active [11] 1 | phenotypically active [12] 1 | phenotypically active [13] 1 | phenotypically active [14] 1 | phenotypically active [15] 1 | phenotypically active [16] 1 | phenotypically active [17] 1 | phenotypically active [18] 1 | phenotypically active [19] 1
inactive: phenotypically active [20] 0

O=C(O)c1cc(=O)c(O)c(C(=O)O)o1 [Meconic acid]
inactive: phenotypically active [6] 0 | phenotypically active [7] 0 | phenotypically active [8] 0 | phenotypically active [9] 0 | phenotypically active [10] 0 | phenotypically active [11] 0 | phenotypically active [12] 0 | phenotypically active [13] 0 | phenotypically active [14] 0 | phenotypically active [15] 0 | phenotypically active [16] 0 | phenotypically active [17] 0 | phenotypically active [18] 0 | phenotypically active [19] 0 | phenotypically active [20] 0

CC(=O)OC(C)C[N+](C)(C)C (stereo not given) [methacholine]
inactive: phenotypically active [6] 0 | phenotypically active [7] 0 | phenotypically active [8] 0 | phenotypically active [9] 0 | phenotypically active [10] 0 | phenotypically active [11] 0 | phenotypically active [12] 0 | phenotypically active [13] 0 | phenotypically active [14] 0 | phenotypically active [15] 0 | phenotypically active [16] 0 | phenotypically active [17] 0 | phenotypically active [18] 0 | phenotypically active [19] 0 | phenotypically active [20] 0
